Screening data from PubChem.
GALC G270D act = A Novel Cell-Based Assay to Identify Small Molecules for B -Galactocerebrosidase; Potency, µM (doses to about 57.5 µM), actives largely listed as activators; P54803; 145M-Twi-hGALC-G270D cells, HMU-beta-Gal fluorescence, 48 h; 0.1% of 45,000 active; note: potency is the fitted concentration of half-maximal effect; 0% is about no effect; nearly all actives have a fitted effect of over 65% in size
Target sequence (P54803 whole entry G286D): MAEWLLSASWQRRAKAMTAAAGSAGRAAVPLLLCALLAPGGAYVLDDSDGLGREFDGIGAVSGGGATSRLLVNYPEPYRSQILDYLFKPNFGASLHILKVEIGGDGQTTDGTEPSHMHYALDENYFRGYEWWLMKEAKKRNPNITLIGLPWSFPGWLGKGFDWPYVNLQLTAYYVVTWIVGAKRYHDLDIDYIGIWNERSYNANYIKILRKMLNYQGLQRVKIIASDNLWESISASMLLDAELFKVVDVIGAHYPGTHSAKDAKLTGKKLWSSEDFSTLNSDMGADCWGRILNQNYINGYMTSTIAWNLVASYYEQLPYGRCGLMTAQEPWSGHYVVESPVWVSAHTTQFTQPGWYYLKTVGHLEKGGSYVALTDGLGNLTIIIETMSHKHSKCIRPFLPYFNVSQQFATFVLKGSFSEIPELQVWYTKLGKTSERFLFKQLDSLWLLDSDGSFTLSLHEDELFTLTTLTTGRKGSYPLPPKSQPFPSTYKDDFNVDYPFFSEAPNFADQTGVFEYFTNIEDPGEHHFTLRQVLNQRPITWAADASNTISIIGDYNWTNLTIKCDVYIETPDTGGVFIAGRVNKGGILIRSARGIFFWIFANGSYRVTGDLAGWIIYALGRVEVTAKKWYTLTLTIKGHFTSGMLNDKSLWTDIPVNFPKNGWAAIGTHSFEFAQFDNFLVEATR
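qHTS, 1536-well; 145M-Twi-hGALC-G270D cells (WT line also made) in DMEM/F12 + 10% FBS; compound incubation on live cells; HMU-β-gal 0.1 mM final, pH 5.2, NaTC; carbonate stop; fluorescence increase = enhanced residual activity.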
p53null 32C tox = qHTS Screen for Compounds that Selectively Target Cancer Cells with p53 Mutations: Cytotoxicity of p53 Null Cells at the Permissive Temperature; H1299-neo p53 null cells, ATP luminescence, 24 h, 32C; Potency, µM (doses to about 46.1 µM), inactives show at the top dose activity change, negative = cytotoxicity, most hits filed as cytotoxic; 0.62% of 55,000 active;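 note: potency is the fitted concentration of half-maximal effect; 0% = DMSO only and -100% = full killing by 100 µM tamoxifen; nearly all actives have a fitted effect of over 55% in size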
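Luminescent ATP readout gave cell viability of p53-null H1299-neo cells after a 24 h compound exposure at the permissive 32C. Titrations ran up to 46 uM, and AC50s were fitted with the standard Hill equation.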
mTORC1 inh = Acumen qHTS Assay for Inhibitors of the mTORC1 Signaling Pathway in MEF (Tsc2-/-, p53-/-) Cells: Sytravon | 0.78% of 44,000 active | Tsc2-/- p53-/- MEF, phospho-rpS6 immunofluorescence/PI, 24 h | Potency, µM (highest dose often 38.3 µM), inactives show at the highest dose activity change, negative = inhibition, usual class: inhibitors;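 note: potency is the fitted concentration of half-maximal effect; plate controls were DMSO for no effect and rapamycin for full effect; nearly all actives have a fitted effect of over 50% in size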
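Immunofluorescence of rpS6 phosphorylation in Tsc2-/-, p53-/- MEFs after 24 h compound exposure, normalized to propidium iodide signal. Activity is expressed as % positive cells, thresholded with 7.5 nM rapamycin.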
p53null 39C tox = qHTS Screen for Compounds that Selectively Target Cancer Cells with p53 Mutations: Cytotoxicity of p53 Null Cells at the Nonpermissive Temperature; H1299 p53-null (neo) cells, 39C, ATPlite viability, 24 h; Potency, µM (doses to about 46.1 µM), inactives show at the top dose activity, negative = cell killing, hits mostly cytotoxic; 0.97% of 55,000 active; AID 904, 2007;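 note: potency is the fitted concentration of half-maximal effect; 0% = DMSO only and -100% = full killing by 100 µM tamoxifen; nearly all actives have a fitted effect of over 50% in size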
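Cells seeded at 600/well, 37C overnight. Compound added (up to 46 uM), plates shifted to 39C for 24 hr. ATPlite added, luminescence read after 20 min at room temperature.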
PMP22 txn prim = Cell-based coincidence reporter assay to measure PMP22 gene transcription in S16 Pmp22-F2sN cells - Primary screen. 2% of 43,000 active. S16 Pmp22-F2sN Schwann cells, FLuc/NLuc coincidence luminescence, 24 h. Potency, µM (highest dose often 57.5 µM), inactives show top-dose activity change, negative = inhibition, usual class: inhibitors; active = clear falling dose curves in both reporters; inconclusive = both reporters move, but less clearly or upward; inactive = either reporter flat; the % is the NLuc reporter signal; note: potency is the fitted concentration of half-maximal effect; % is set by controls: 0 for no effect and ±100 for the full control effect
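S16 Schwann cells carrying FLuc/NLuc coincidence reporter in the Pmp22 3' UTR treated with compound 24 h at 37C; FLuc then NLuc luminescence read sequentially by dual-luciferase reagents.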
S16 F2sN tox = Cell viability qHTS assay in S16 Pmp22-F2sN cells; S16 Pmp22-F2sN Schwann cells (luciferase reporters placed in the Pmp22 gene) viability, CellTiter-Glo, 24 h; Potency, µM (series often up to 57.5 µM), for the others: top-dose activity change, negative = cytotoxicity, usual class: cytotoxic; 0.48% of 43,000 active; AID 1508642, 2021; note: potency is the fitted concentration of half-maximal effect; % is set by controls: 0 for no effect and ±100 for the full control effect; nearly all actives have a fitted effect of over 65% in size
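Luminescence from CellTiter-Glo, read by CCD camera after a 15 min room-temperature incubation, served as the viability signal. Reporter Schwann cells (S16 Pmp22-F2sN) had been treated with pin-transferred compounds for 24 h at 37C.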
NLuc sat counter = Biochemical NLuc saturation counterscreen for small molecule modulators of PMP22 gene expression - Nano-Glo assay; shares compounds with PMP22 txn prim; 4% of 690 active; AID 1508638, 2021; Secreted NLuc enzyme (filtered S16 cell medium), Nano-Glo luminescence; Potency, µM (series often up to 57.5 µM), for inactives: top-dose activity change, negative = inhibition, usual class: inhibitors; note: potency is the fitted concentration of half-maximal effect; % is set by controls: 0 for no effect and ±100 for the full control effect
NLuc Km ctr = Biochemical coelenterazine-based NLuc counterscreen for small molecule modulators of PMP22 gene expression - Km assay | shares compounds with PMP22 txn prim | secreted NLuc enzyme, coelenterazine luminescence, Km conditions | Potency, µM (series often up to 57.5 µM), without a hit: at the top dose activity change, negative = inhibition, actives largely listed as inhibitors | 5% of 690 active; note: potency is the fitted concentration of half-maximal effect; % is set by controls: 0 for no effect and ±100 for the full control effect
FLuc ctr PMP22 = Biochemical FLuc counterscreen for small molecule modulators of PMP22 gene expression; Potency, µM (titrated, usually from 57.5 µM), inactives show top-dose activity, negative = inhibition, usual class: inhibitors; 690 tested, under 10 active; shares compounds with PMP22 txn prim; AID 1508640, 2021; purified P. pyralis FLuc, luminescence, 10 min; note: % of control where 0% means no effect
S16 F2sN tox cnf = Cell viability qHTS assay in S16 Pmp22-F2sN cells - Confirmatory screen; AID 1508641, 2021; shares compounds with PMP22 txn prim; S16 Schwann cells viability, CellTiter-Glo ATP luminescence, 24 h; 7% of 690 active; Potency, µM (series often up to 57.5 µM), inactives show at the top dose activity change, negative = viability loss, hits mostly cytotoxic; note: potency is the fitted concentration of half-maximal effect; % is set by controls: 0 for no effect and ±100 for the full control effect
PMP22 txn cnf = Cell-based coincidence reporter assay to measure PMP22 gene transcription in S16 Pmp22-F2sN cells - Confirmatory screen; Potency, µM (series often up to 57.5 µM), for inactives: top-dose activity change, negative = inhibition, actives largely listed as inhibitors; shares compounds with PMP22 txn prim; 22% of 690 active; S16 Schwann cells Pmp22-F2sN, dual luciferase, 24 h; AID 1508646, 2021; active = clear falling dose curves in both reporters; inconclusive = both reporters move, but less clearly or upward; inactive = either reporter flat; the % is the FLuc reporter signal; note: potency is the fitted concentration of half-maximal effect
PMP22 prot conf = Cell-based HiBiT reporter assay to measure PMP22 protein expression in S16 Pmp22-HiBiT cells - Confirmatory screen; Potency, µM (series often up to 27.9 µM), without a hit: at the highest dose activity change, negative = inhibition, most hits filed as inhibitors; shares compounds with PMP22 txn prim; 95 tested, under 10 active; S16 Schwann cells Pmp22-HiBiT, luminescence, 48 h; AID 1508647, 2021
Active calls of the source: *; i = inactive; ? = inconclusive; nt = no result shown. Most compounds without a hit are left out; they make up all but 3% or so of the library. Unless noted, calls come from the whole dose curve; as a rule, active = well fitted curve in the direction sought with a large enough effect; inconclusive = small, poorly fitted or top-dose-only effect, or another doubt; inactive = no such curve, though single readings can be large; an effect the other way counts as inactive or inconclusive.

SMILES	GALC G270D act	p53null 32C tox	mTORC1 inh	p53null 39C tox	PMP22 txn prim	S16 F2sN tox	NLuc sat counter	NLuc Km ctr	FLuc ctr PMP22	S16 F2sN tox cnf	PMP22 txn cnf	others
CCN1C(=O)C(O)(c2c[nH]c3ccccc23)c2cc(Br)ccc21 (stereo not drawn)	i	22%	7%	-27%	?	-6%	nt	nt	nt	nt	nt
CCCN1CCN(CCCNC(=O)c2cc3c(Cl)nc4ccccc4c3s2)CC1	i	-5%	-10%	-17%	13µM*	20%	-16%	8%	-1%	?	-9%
CCn1c(=O)c2cc(C(=O)NC3CCC(C)CC3)sc2c2ccccc21 (stereo not drawn)	i	-7%	-10%	-9%	17µM*	?	?	-19%	-3%	18%	-7%
Cc1ccccc1S(=O)(=O)Cc1ccc(C(=O)N2CCN(c3cccc(Cl)c3)CC2)o1	i	-7%	?	-1%	12µM*	?	?	-20%	10%	-13%	9.7µM*	PMP22 prot conf=?
Cc1nc2cccnc2n1C1CCN(S(=O)(=O)c2ccc(C(C)C)cc2)CC1	i	29%	-23%	24%	17µM*	?	-14%	3%	4%	-11%	-33%
N#Cc1ccc(OC(=O)c2cc(-c3ccc4c(c3)OCCO4)on2)cc1	i	?	-1%	?	-25%	-3%	nt	nt	nt	nt	nt
CC[C@H](C)[C@H](N)C(=O)O	i	nt	nt	nt	nt	nt	nt	nt	nt	nt	nt
CCOC(=O)C(CC)Sc1ncnc2nc[nH]c12 (stereo not drawn)	nt	-1%	nt	31%	nt	nt	nt	nt	nt	nt	nt
Cn1c(=O)c2c(nc(NCc3ccccc3)n2Cc2ccc(Cl)c(Cl)c2)n(C)c1=O	i	?	-12%	-15%	14µM*	-24%	-9%	?	-2%	-25%	?
O=C(NCCc1ccccc1)c1c[nH]c2ccc(S(=O)(=O)Nc3ccccc3F)cc2c1=O	i	2%	-9%	-4%	?	-7%	-22%	-18%	-14%	-17%	-10%
Cc1cc(NC(=O)C2CCCN(S(=O)(=O)c3cccc4nonc34)C2)ccc1Br (stereo not drawn)	i	5%	4%	-21%	18µM*	?	-1%	3%	3%	-12%	17µM*	PMP22 prot conf=30%
CCN(CC)S(=O)(=O)c1ccc(NC(=O)[C@H](CCSC)N2Cc3ccccc3C2=O)cc1	i	-4%	-4%	?	-2%	-9%	nt	nt	nt	nt	nt
COc1cc(NC(=O)Nc2nnc(N3CCCCC3)s2)cc(OC)c1	i	-5%	1%	-8%	9%	7%	nt	nt	nt	nt	nt
O=C(NCc1ccccc1Cl)C1CCN(S(=O)(=O)c2ccc3c(c2)CCCN3C(=O)C2CCC2)CC1	i	0%	-3%	-14%	8.5µM*	?	-15%	5%	-3%	-15%	-20%
CC(=O)c1ccc(N2CCN(C(=O)c3cc(C)on3)CC2)cc1	nt	-3%	nt	8%	nt	nt	nt	nt	nt	nt	nt
Cc1ccc(S(=O)(=O)c2nc(-c3ccc(F)cc3)oc2SCC(N)=O)cc1	nt	3%	nt	4%	nt	nt	nt	nt	nt	nt	nt
COc1ccc(NC(=O)CSc2c3c(nc4ccc(Cl)cc24)CCCC3)cc1Cl	i	12%	1%	21%	19µM*	?	?	?	6%	?	?
COC(=O)c1ccc(NC(=O)C(=O)NCCc2sc(-c3cccc(F)c3)nc2C)cc1	i	1%	-1%	-21%	?	2%	nt	nt	nt	nt	nt
Cc1oc2ncnc(N3CCOCC3)c2c1C(=O)NCc1ccccc1	i	-10%	4%	1%	-2%	-3%	nt	nt	nt	nt	nt
CCCSCCCNC(=O)CN1C(=O)CCn2nc(-c3cn(C)c4ccccc34)cc21	i	-3%	0%	1%	3%	20%	nt	nt	nt	nt	nt
